Reference: ChEMBL document CHEMBL3988442, “University of Dundee, Small-Polar-MMV Screening Library” (2021)
Hit rate of the full screen: of about 38,000 compounds, about 1,200 (3.2%) showed an effect of 50% or more. The median lay at about -58%. This is one part of a sample in which strong results are shown more often than they occur.

Each compound was assayed on Plasmodium falciparum (assay: Calibr Malaria Delayed Death Assay SOP). Conditions: concentration 4.99e-06 (unit not given; other assays of the set use mol/L).
Assay type: functional, organism-based
Design: scale not given: in the data most compounds retested in dose-response had high values

SMILES	Percent Effect [%]
Cc1[nH]c(=O)[nH]c(=O)c1CN1CCCC(CCc2ccc(F)c(F)c2)C1 (stereo not drawn)	-43.91
COCC1c2c(cnn2CC2CC2)CCN1Cc1cc(C)on1.O=C(O)C(F)(F)F.O=C(O)C(F)(F)F (stereo not drawn)	-52.73
Cc1nn(CC(O)CN2CCC(C)CC2)c(=O)c(C#N)c1C (stereo not drawn)	-55.82
CCOCc1cncc2c1CCN(C(=O)c1cscn1)C2.O=C(O)C(F)(F)F	-50.24
Cc1nnc2n1CCN(CCCS(=O)(=O)c1ccccc1)C2	-71.81
CCCn1ncc(CN(CCN(C)C)Cc2ccsc2)c1C	54.25
CC(NCC1(N(C)C)CCOCC1)c1ccc(S(C)(=O)=O)cc1 (stereo not drawn)	-124.5
CCOCCN1CCN(CC(O)c2ccc(C)c(C)c2)CC1 (stereo not drawn)	-16.95
CCCOC1CCCN(c2ccnc(C(=O)NCc3ccco3)c2)C1 (stereo not drawn)	63.16
Cn1ncc(C(=O)O)c1C(=O)Nc1nc2ccccc2s1	-36.51
O=C(Nc1c(N2CCCC2)cccc1N1CCCC1)c1ccccn1	-13.71
CC(C)Oc1cc(N2C[C@H](C3CC3)[C@@H](N)C2)nc(N)n1	-219.2
CC(C)C1Nc2ccccc2C(=O)N1CC(=O)Nc1nc2c(s1)CCC2 (stereo not drawn)	15.72
Clc1ccc(C2(NCc3noc(C4CC4)n3)CCCC2)cc1	66.68
CN(C[C@H]1CN2CC[C@H]1C[C@@H]2CNC(=O)c1ccco1)c1ccccc1	70.91
O=C(c1cc(-c2ccn(CC3CC3)n2)n2ccccc12)N1CCOCC1	67.86
Cc1occc1CNc1ncccc1S(N)(=O)=O	-160.3
O=C(NCc1ncc[nH]1)c1c(F)cccc1I	-135.9
O=C1CC2(CCN(CCCO)CC2)CN1Cc1ccc(F)c(F)c1	-28.18
OC1(CN2CCCC2)CCCN(Cc2cnc(-c3ccco3)nc2)C1 (stereo not drawn)	-86.93

SMILES	Percent Effect [%]
Cc1cc(C(=O)N2CCn3cc(CN4CCCC4)nc3C2)no1	-104.3
CCCC1SCCN1C(=O)c1ccc(-n2ncc(C#N)c2N)cc1 (stereo not drawn)	-3.634
Cc1cc(CN2CCN(C(=O)C(C(C)C)n3cncn3)CC2)on1 (stereo not drawn)	-30.78
CCn1ccnc1CN(C)C(=O)Cn1ccc2ccccc2c1=O	-48.52
Cc1cc(N2CCCC3(CN(C)C(=O)O3)C2)c2cc3c(cc2n1)OCO3 (stereo not drawn)	-65
COc1cnc(N2CCN(C)CC2)nc1-c1ccnn1C	-14.56
COc1ncccc1CN1CC[C@H]2[C@H]1CCN2CCN(C)C.O=C(O)C(F)(F)F.O=C(O)C(F)(F)F.O=C(O)C(F)(F)F.O=C(O)C(F)(F)F	52.47
Cc1ccc(C2(CN(C)Cc3c(C)nn(C)c3C)CCNCC2)nc1	16.34
Cc1ccc(O)c(CNc2cccc(CN3CCSCC3)c2)n1	-16.46
CCN(C(=O)COC)C(c1ccc(Cl)cc1)c1ccccn1 (stereo not drawn)	-96.63
Cc1ccc(S(=O)(=O)N(CC(N)=O)CC(C)C)cc1C	-27.83
Cc1nn(C)cc1-c1ccnc(N(C)Cc2noc(C(C)C)n2)n1	-38.19
O=C(O)C(F)(F)F.O=C(O)C(F)(F)F.O=C1NC2(CCN(Cc3ccoc3)CC2)CC1c1ccncc1 (stereo not drawn)	-15.5
CC1c2ncc(CN3CCN(C)CC3)n2CCN1Cc1ccccn1.O=C(O)C(F)(F)F.O=C(O)C(F)(F)F.O=C(O)C(F)(F)F.O=C(O)C(F)(F)F (stereo not drawn)	-124
Cc1ccc(C(CNCc2cccnc2)N2CCOCC2)s1 (stereo not drawn)	-2.804
CS(=O)(=O)N1C[C@H]2CCC[C@@]2(COc2ccccn2)C1.O=C(O)C(F)(F)F	2.668
CC(C)n1cnnc1CN(C)C(=O)Cn1ccc2ccccc2c1=O	-90.48
O=C(NCc1nnc2n1CCCC2)c1cn(-c2ccccc2)nn1	-72.42
Cc1cccc(-n2cc(CNc3ncnc4c3CCNCC4)cn2)c1	12.81
CC(C)NC(=O)c1noc2c1CN(Cc1cnn(C)c1)CC2	-77.7

SMILES	Percent Effect [%]
CCN1CCc2nc(N3CCOCC3)nc(NC(C)C)c2C1	12.6
O=S1(=O)CCCN(Cc2ccccc2OCC(F)(F)F)CC1	-23.25
O=C(CSc1ccc2c(c1)OCCO2)NS(=O)(=O)c1ccccc1Br	-14.98
Cc1cc(C[C@@H]2CCC[C@H]2NCc2c[nH]nc2-c2ccccc2)on1.O=C(O)CC(O)(CC(=O)O)C(=O)O	55.35
O=C(NCCc1nccs1)C(c1ccccc1)n1cnnn1 (stereo not drawn)	-126.4
CCc1cnc(CN(C)C2CCN(CCCNS(C)(=O)=O)C2)o1 (stereo not drawn)	-33.46
CNc1cncc(C2CCCN2Cc2cccc(C)n2)n1 (stereo not drawn)	-46.34
CCc1n[nH]c(C2CN(C(=O)c3ccc(NC4CC4)nc3)CCO2)n1 (stereo not drawn)	-51.88
COCCN1CCC2(CC1)CC(NCc1cncn1C)c1ccccc12.O=C(O)C(F)(F)F.O=C(O)C(F)(F)F (stereo not drawn)	-24.3
CCS(=O)(=O)Nc1cnn(Cc2cccc(Cl)c2)c1	-156.5
CCC(CNC(=O)c1ccccn1)N1CCc2ccccc2C1 (stereo not drawn)	22.7
CCCOC1CCCN(c2nc(COC)nc3c2cnn3C)C1 (stereo not drawn)	-157.4
O=C(NCCC(O)c1ccoc1)Nc1cccs1 (stereo not drawn)	-113.5
Cc1c(C)n(Cc2ccncc2)c2nc3c(c(N)c12)CCCC3	-16.59
Cc1cc(C)cc(CN2C[C@@H]3OCCN(CC(=O)N(C)C)[C@@H]3C2)c1.O=C(O)C(F)(F)F	-102.5
CC(C)(C)c1nccc(N2CCC(OCCN3CCCCC3)C2)n1 (stereo not drawn)	62.36
O=C(O)c1cn2cc(C(F)(F)F)ccc2n1	-36.42
CC(C)c1nc(N2CC(N3CCCCC3C)C2)c2cnn(C)c2n1 (stereo not drawn)	-59.85
